Measured values from PubChem BioAssay (Tox21).
Results filed as inconclusive are left out. Activity calls are given as the source filed them. Unless noted, calls come from the whole dose curve; as a rule, active = well fitted curve in the direction sought with a large enough effect in the repeat runs; inconclusive = weak or mixed curves; inactive = no such curve, though single readings can be large; an effect the other way counts as inactive or inconclusive.

Columns and labels:
[1] = molecular target: Progesterone receptor (Homo sapiens) (UniProt P06401); test: qHTS assay to identify small molecule agonists of the progesterone receptor (PR) signaling pathway (AID 1346784; calls by dose curve; note: nearly all actives have a fitted effect of over 30% in size)
Progesterone receptor (Homo sapiens), sequence (P06401 whole entry, looked up): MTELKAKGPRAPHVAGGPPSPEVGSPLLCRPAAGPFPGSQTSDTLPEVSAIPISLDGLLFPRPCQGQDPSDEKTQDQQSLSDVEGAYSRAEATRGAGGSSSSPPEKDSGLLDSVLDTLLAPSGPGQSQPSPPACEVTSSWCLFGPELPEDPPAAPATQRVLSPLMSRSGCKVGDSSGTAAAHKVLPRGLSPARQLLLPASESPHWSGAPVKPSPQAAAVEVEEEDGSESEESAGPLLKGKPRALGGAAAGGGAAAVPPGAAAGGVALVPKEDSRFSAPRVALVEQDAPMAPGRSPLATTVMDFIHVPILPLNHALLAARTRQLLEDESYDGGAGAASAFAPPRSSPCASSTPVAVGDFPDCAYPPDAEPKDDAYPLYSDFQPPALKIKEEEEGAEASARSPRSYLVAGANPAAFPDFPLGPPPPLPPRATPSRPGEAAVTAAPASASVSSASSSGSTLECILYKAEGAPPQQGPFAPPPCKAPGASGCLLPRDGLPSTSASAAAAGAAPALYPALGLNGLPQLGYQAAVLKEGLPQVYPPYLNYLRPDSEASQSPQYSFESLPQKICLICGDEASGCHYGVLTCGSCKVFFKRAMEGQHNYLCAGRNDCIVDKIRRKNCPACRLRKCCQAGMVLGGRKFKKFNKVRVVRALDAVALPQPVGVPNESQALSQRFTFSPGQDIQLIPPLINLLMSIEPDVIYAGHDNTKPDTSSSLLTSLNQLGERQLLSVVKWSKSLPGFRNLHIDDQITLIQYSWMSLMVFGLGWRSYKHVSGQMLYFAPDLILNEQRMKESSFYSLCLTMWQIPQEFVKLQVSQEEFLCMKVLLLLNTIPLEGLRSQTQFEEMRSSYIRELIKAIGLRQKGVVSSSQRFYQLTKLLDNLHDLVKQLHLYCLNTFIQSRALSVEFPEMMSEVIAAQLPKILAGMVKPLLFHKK
Method in brief: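 Cells (PR-UAS-bla HEK 293T, GripTite) were plated in assay medium containing 2% charcoal-stripped FBS and incubated 6 hr. Test compounds in DMSO were added for 16 hr at 37C. FRET substrate was then loaded for 2 hr at room temperature before fluorescence reading.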

[2] = molecular target: Progesterone receptor (Homo sapiens) (UniProt P06401); test: qHTS assay to identify small molecule antagonists of the progesterone receptor (PR) signaling pathway (AID 1346795; active = well fitted inhibition curve with a large enough effect in the signal ratio in the repeat runs, not every such curve was filed as active; the % refers to the signal ratio; note: potency is the fitted concentration of half-maximal effect)
Method in brief: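 Antagonist mode: compounds tested against 1 nM (final) promegestone stimulation in HEK293T cells expressing PR-UAS-bla reporter, 16 hr at 37C, 5% CO2; beta-lactamase activity detected via B/G FRET substrate after 2 hr at room temperature.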

[3] = qHTS assay to identify small molecule antagonists of the progesterone receptor (PR) signaling pathway - cell viability counter screen (AID 1346798); note: series mostly up to about 92 µM; nearly all actives have a fitted effect of over 50% in size
Method in brief: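 Counter screen for cytotoxicity: viability of PR-UAS-bla HEK293T cells was measured with CellTiter-Glo luminescence following 16 hr compound exposure in the presence of R5020.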

[4] = qHTS assay to identify small molecule agonists of the progesterone receptor (PR) signaling pathway - cell viability counter screen (AID 1346799; calls by dose curve; note: nearly all actives have a fitted effect of over 45% in size)
Method in brief: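 Cells (PR-UAS-bla HEK293T) are plated at 3,000/well in 2% charcoal-stripped FBS medium, rested 6 hr, dosed and incubated 16 hr at 37C. CellTiter-Glo is then added and luminescence measured after 30 min at room temperature.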

[5] = qHTS assay to identify small molecule antagonists of the TGF-beta/Smad signaling pathway - cell viability counter screen (AID 1346824); note: nearly all actives have a fitted effect of over 50% in size
Method in brief: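 SBE-bla HEK 293T cells were plated overnight at 37 C, then given compounds in DMSO plus TGF-beta1 (added as 0.25 ng/mL solution) for 5 hr. After the bla read, CellTiter-Glo was added to the same wells and luminescence read after 30 min at room temperature.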

[6] = qHTS assay to identify small molecule agonists of the TGF-beta/Smad signaling pathway - cell viability counter screen (AID 1346829); note: top concentration of the series differs between compounds; nearly all actives have a fitted effect of over 45% in size
Method in brief: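 Luminescence from CellTiter-Glo, read after a 30 min room-temperature incubation, gives cell viability of SBE-bla HEK 293T cells treated 5 hr with compounds at 37 C.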

[7] = qHTS assay to identify small molecule agonists of the TGF-beta/Smad signaling pathway (AID 1346859; active = well fitted activation curve with a large enough effect in the signal ratio in the repeat runs, not every such curve was filed as active; the % refers to the signal ratio; note: series mostly up to about 77 µM)
Method in brief: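 Reporter line: HEK 293T with stably integrated SBE-controlled beta-lactamase. Compound exposure lasts 5 hr at 37 C and 5% CO2; substrate loading follows for 2 hr at room temperature, with emission read at 460 and 530 nm.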

[8] = molecular target: Thyrotropin-releasing hormone receptor (Homo sapiens) (UniProt P34981); test: qHTS assay to identify small molecule antagonists of the thyrotropin-releasing hormone receptor (TRHR) signaling pathway (AID 1346877; active = well fitted inhibition curve with a large enough effect in the repeat runs, not every such curve was filed as active; note: series mostly up to about 51 µM)
Thyrotropin-releasing hormone receptor (Homo sapiens), sequence (P34981 whole entry, looked up): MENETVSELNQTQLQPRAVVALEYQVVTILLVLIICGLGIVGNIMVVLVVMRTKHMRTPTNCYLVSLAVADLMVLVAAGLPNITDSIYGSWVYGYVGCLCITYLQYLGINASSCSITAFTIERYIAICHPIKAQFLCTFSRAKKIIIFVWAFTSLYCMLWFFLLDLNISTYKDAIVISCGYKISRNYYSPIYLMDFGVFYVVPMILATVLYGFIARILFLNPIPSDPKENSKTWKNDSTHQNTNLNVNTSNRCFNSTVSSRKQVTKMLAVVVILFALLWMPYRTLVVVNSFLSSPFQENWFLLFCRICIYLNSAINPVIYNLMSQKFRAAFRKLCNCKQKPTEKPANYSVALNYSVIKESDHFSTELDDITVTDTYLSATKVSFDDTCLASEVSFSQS
Method in brief: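 Screening used HEK293 cells engineered with TRHR, with a brief 5 min room-temperature compound exposure preceding addition of TRH to 1 nM. The read-out was kinetic calcium-dye fluorescence, concentration-response from 15 doses in triplicate.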

[9] = molecular target: Thyrotropin-releasing hormone receptor (Homo sapiens) (UniProt P34981); test: qHTS assay to identify small molecule agonists of the thyrotropin-releasing hormone receptor (TRHR) signaling pathway (AID 1346891; calls by dose curve;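 note: HEK293 cells expressing TRHR with calcium dye readout; series mostly up to about 58 µM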)
Method in brief: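 Cells: TRHR-Hek293, seeded and incubated 18 h. Dye loading: 2 h at 37 °C. Compound added from DMSO stock by pin tool. Read-out: kinetic calcium fluorescence over 3 min.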

[10] = Human pregnane X receptor (PXR) small molecule agonists, qHTS cell viability counter screen (AID 1346977); note: nearly all actives have a fitted effect of over 50% in size; note: potency is the fitted concentration of half-maximal effect
Method in brief: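 Cytotoxicity counter screen run in the same wells as the PXR luciferase assay, using PXR-Luc HepG2 cells in charcoal-stripped serum medium. Viability: CellTiter-Fluor fluorescence after 24hr compound treatment.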

[11] = Caspase-3/7 induction in HepG2 cells by small molecules, qHTS assay (AID 1346978); note: nearly all actives have a fitted effect of over 15% in size
Method in brief: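 Wild-type HepG2 cells (2,000/well) were settled 5 h at 37 C, 5% CO2, then exposed to compounds in DMSO for 17 h. Caspase-3/7 activity was read by luminescence 30 min after adding Caspase-Glo 3/7 reagent at room temperature.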

[12] = Caspase-3/7 induction in CHO-K1 cells by small molecules, qHTS cell viability counter screen (AID 1346979); note: nearly all actives have a fitted effect of over 35% in size
Method in brief: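 Cytotoxicity counter screen run in parallel with the caspase-3/7 assay: CHO-K1 cells, 16hr compound treatment at 37C, then CellTiter-Fluor for 1hr before fluorescence reading.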

[13] = Caspase-3/7 induction in CHO-K1 cells by small molecules, qHTS assay (AID 1346980); note: nearly all actives have a fitted effect of over 15% in size
Method in brief: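 Wild-type cells were seeded at 1,500 per well and settled 5 hr at 37 C, 5% CO2, then exposed to DMSO-dissolved compounds for 17 hr. Caspase-Glo 3/7 reagent was added, and luminescence was read after 30min at room temperature.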

[14] = Caspase-3/7 induction in HepG2 cells by small molecules, qHTS cell viability counter screen (AID 1346981); note: series mostly up to about 92 µM; nearly all actives have a fitted effect of over 30% in size
Method in brief: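 Multiplexed with the caspase-3/7 assay: HepG2 cells, 16 hr compound treatment, CellTiter-Fluor viability detection by fluorescence.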

[15] = molecular target: Nuclear receptor subfamily 1 group I member 2 (Homo sapiens) (UniProt O75469); test: Human pregnane X receptor (PXR) small molecule agonists, qHTS assay (AID 1346982); note: nearly all actives have a fitted effect of over 35% in size; note: potency is the fitted concentration of half-maximal effect
Nuclear receptor subfamily 1 group I member 2 (Homo sapiens), sequence (O75469 whole entry, looked up): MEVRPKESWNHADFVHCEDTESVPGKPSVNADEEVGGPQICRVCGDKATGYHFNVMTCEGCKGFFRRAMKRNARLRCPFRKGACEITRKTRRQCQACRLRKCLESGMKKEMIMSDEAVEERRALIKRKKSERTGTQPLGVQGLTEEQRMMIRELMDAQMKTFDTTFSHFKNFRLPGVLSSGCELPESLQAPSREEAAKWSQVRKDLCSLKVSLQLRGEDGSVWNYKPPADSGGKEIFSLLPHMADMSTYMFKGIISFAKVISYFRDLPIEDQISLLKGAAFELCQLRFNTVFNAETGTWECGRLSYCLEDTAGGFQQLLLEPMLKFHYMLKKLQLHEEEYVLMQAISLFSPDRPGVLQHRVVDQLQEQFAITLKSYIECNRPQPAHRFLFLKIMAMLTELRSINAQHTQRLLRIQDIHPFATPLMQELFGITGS
Method in brief: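 We seeded PXR-Luc HepG2 cells in assay medium containing 5% charcoal-stripped FBS, added compounds 5 hr later, incubated 24 hr, and read luminescence with ONE-Glo reagent.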

[16] = molecular target: Acetylcholinesterase (Homo sapiens) (UniProt P22303); test: Acetylcholinesterase (AChE) small molecule antagonists: colormetric cell-based qHTS assay (AID 1347395; calls by dose curve; note: nearly all actives have a fitted effect of over 30% in size; note: potency is the fitted concentration of half-maximal effect)
Acetylcholinesterase (Homo sapiens), sequence (P22303 whole entry, looked up): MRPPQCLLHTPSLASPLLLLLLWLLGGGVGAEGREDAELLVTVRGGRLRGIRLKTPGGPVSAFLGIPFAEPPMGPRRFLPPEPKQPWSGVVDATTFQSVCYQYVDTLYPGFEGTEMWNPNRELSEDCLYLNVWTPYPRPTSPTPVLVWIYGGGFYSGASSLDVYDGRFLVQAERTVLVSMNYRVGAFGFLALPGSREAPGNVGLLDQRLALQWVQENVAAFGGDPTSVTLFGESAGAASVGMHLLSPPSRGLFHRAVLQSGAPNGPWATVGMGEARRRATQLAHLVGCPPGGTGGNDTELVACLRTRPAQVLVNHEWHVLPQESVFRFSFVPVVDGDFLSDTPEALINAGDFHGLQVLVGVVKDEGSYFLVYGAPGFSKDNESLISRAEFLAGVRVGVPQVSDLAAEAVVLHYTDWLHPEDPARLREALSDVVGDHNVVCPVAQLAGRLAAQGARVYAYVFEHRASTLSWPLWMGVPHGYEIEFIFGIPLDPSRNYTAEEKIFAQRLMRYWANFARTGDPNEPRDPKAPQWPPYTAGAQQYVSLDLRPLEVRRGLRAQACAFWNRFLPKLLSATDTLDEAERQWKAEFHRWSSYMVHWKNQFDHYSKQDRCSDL
Method in brief: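 Cells (SH-SY5Y, 2,000 per well) are seeded and left overnight at 37 C. Compound is added for 30 min, then DTNB and acetylthiocholine for a further 90 min at 37 C before absorbance-based thiocholine detection.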

[17] = molecular target: Acetylcholinesterase (Homo sapiens) (UniProt P22303); test: Acetylcholinesterase (AChE) small molecule antagonists: enzyme-based qHTS assay (AID 1347397; calls by dose curve; note: nearly all actives have a fitted effect of over 55% in size); conditions: Potency: AChE enzyme activity inhibition
Method in brief: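 Recombinant human AChE, dispensed at 50 mU/mL, was preincubated with Tox21 10K compounds or DMSO vehicle for 30 min at room temperature. DTNB plus acetylthiocholine was then added, and thiocholine was measured colorimetrically after a further 10 min.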

Measured: Potency

CNC(=O)/C=C(\C)OP(=O)(OC)OC
active: [16] 39.9 µM
not listed: [17]
inactive: all other assays above

[Cl-].[Cl-].[Sn+2]
not listed: [8] | [9] | [15] | [16] | [17]
inactive: all other assays above

CCN(CC)C(=O)N[C@@H]1C=C2c3cccc4[nH]cc(c34)C[C@@H]2N(C)C1
not listed: [15] | [16]
inactive: all other assays above

Clc1cc(Cl)c(-c2cc(Cl)c(Cl)cc2Cl)cc1Cl
active: [2] 10.2 µM
inactive: all other assays above

O=S(=O)(O)F
active: [15] 53.8 µM
not listed: [14]
inactive: all other assays above

O=P(Cl)(Cl)Cl
inactive: all assays above

c1cc[n+]2c(c1)-c1cccc[n+]1CC2
active: [10] 13.3 µM
inactive: all other assays above

CCCCCON=O
not listed: [8] | [9]
inactive: all other assays above
